Source: PubChem (National Center for Advancing Translational Sciences (NCATS))
FLuc inh = Photinus pyralis luciferase inhibition; Potency, µM (series often up to 115 µM), actives largely listed as inhibitors; P08659; AID 1347043; purified P. pyralis luciferase, luminescence, biochemical; hit rate 2.5% among 76,000; further: nearly all actives have a fitted effect of over 65% in size
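Inhibitors were tested against purified firefly luciferase in a biochemical, low-substrate format (both substrates at 10uM) and luminescence measured with a CCD imager.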
HEK293 tox = kills HEK 293 cells | hit rate 6.6% among 94,000 | HEK 293 viability, ATP luminescence (CellTiter-Glo), 48-72 h | Potency, µM (highest dose often 115 µM), for inactives: at the highest dose activity change, negative = cytotoxicity, hits mostly inhibitors | AID 1345083; further: nearly all actives have a fitted effect of over 60% in size
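Cytotoxicity was scored by loss of ATP-coupled luminescence (CellTiter-Glo) in HEK 293 cells. Compound treatment ran 48 or 72 hr at 37 degree Celsius, 5% CO2, 95% humidity.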
NIH3T3 tox = cytotoxic compounds in NIH 3T3 cells | NIH 3T3 viability, CellTiter-Glo ATP luminescence, 48-72 h | Potency, µM (series often up to 96.7 µM), inactives show top-dose activity change, negative = cytotoxicity, most hits filed as inhibitors | hit rate 4.3% among 94,000 | AID 1345082; further: nearly all actives have a fitted effect of over 55% in size
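Cytotoxicity is measured as loss of cellular ATP: NIH 3T3 cells (400/well) are exposed to compound for 48 or 72 hr at 37 °C, then CellTiter-Glo luminescence is imaged after 10 min at room temperature.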
GPT2 inh = blocks human glutamate pyruvate transaminase 2; hit rate 0.25% among 100,000; AID 1671188; Q8TD30; Recombinant GPT2, coupled pyruvate oxidase/HRP Amplex Red fluorescence; Potency, µM (doses to about 57.7 µM), without a hit: at the highest dose activity change, negative = inhibition, hits mostly inhibitors; further: nearly all actives have a fitted effect of over 60% in size
Target sequence (Q8TD30 whole entry, looked up): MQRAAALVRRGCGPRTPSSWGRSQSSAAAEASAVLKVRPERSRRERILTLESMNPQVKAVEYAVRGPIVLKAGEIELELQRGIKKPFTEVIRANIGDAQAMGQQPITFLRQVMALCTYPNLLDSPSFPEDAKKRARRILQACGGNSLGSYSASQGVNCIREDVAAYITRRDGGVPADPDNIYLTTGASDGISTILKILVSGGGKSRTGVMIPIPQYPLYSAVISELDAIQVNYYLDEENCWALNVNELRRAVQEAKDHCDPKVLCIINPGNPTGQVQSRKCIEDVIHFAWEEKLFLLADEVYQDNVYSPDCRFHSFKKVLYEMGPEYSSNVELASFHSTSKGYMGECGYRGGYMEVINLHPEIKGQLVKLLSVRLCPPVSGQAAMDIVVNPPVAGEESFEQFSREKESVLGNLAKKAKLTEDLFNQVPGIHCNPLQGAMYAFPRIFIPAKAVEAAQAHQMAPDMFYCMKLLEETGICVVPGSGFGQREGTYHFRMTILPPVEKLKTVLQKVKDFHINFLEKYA
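GPT2 10ng/uL, a-KG 250uM, L-Ala 2mM, HEPES pH7.5 + 0.0001% Tween; 30 min RT. Then Amplex mix (PO/HRP/ThPP), 30 min RT dark, fluorescence. AOA 50uM used as positive control.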
hNpr1 antagonist = blocks ANP-stimulated signaling of human Npr1 receptor | HEK293 hNpr1 GloSensor cGMP, ANP-stimulated luminescence | hit rate 1.6% among 76,000 | P16066 | Potency, µM (top dose mostly 46.3 µM), without a hit: at the highest dose activity change, negative = inhibition, hits mostly inhibitors; calls by dose curve; further: nearly all actives have a fitted effect of over 60% in size
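HEK293 cells stably expressing human Npr1 and cGMP GloSensor pGS-40F, loaded 2 h with 2% GloSensor reagent, given compound 30 min at room temperature. Luminescence read before and 20 min after 0.1 nM hNppA.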
* marks the source's active call; other numbers are inactive results; i = inactive; u = inconclusive; x = no result shown; ! = a repeat was not active; [ ] = remark or other dose. A selection: hits, their analogues and other compounds. The true share with any hit is near 10%. Unless noted, the call rests on the fitted dose curve; in most records, active means well fitted curve in the direction sought with a large enough effect; inconclusive means small, poorly fitted or top-dose-only effect, or another doubt; inactive means no such curve, though single readings can be large; an effect the other way counts as inactive or inconclusive. On the % scale 0 is the no-effect control and ±100 the full control effect; potency means the concentration at half of the fitted maximal effect.

SMILES	FLuc inh	HEK293 tox	NIH3T3 tox	GPT2 inh	hNpr1 antagonist
Cc1ccc(-c2cccc(CN3CCCC3C(=O)NCC(F)F)c2)cc1Cl (configuration not stated)	x	40µM*	u	x	x
CN(CCc1ccccc1)CCN1CC2(CCN(c3ncccc3C#N)CC2)OC1=O	i	40µM*	u	2%	-3%
COc1ccc(CN2CCC(C3CCN(S(C)(=O)=O)CC3)C2)cc1OC (configuration not stated)	i	2%	5%	i	5%
CCOc1ccccc1NC(=O)Cn1c(-c2ccccc2)nc(C)c(CCO)c1=O	i	-26%	-3%	i	-11%
CCc1ccccc1NC(=O)N1c2ccccc2CC1c1nc(C2CC2)no1 (configuration not stated)	i	u	u	i	3%
COc1ccc(NC(=O)NC[C@H]2O[C@H](Cc3cc(-c4cccc(O)c4)on3)CC[C@@H]2O)cc1	u	-16%	-17%	i	11µM*
CCCNC(=O)N[C@@H]1CCC[C@@H](C(=O)N(CC)CC)CC(=O)N(C)C1	i	-18%[172 µM]	-6%[174 µM]	i	-5%[70.6 µM]
COc1cccc(NC(=O)N2CCC(c3cc(-c4cccc(C)c4)n[nH]3)CC2)c1	i	u	40µM*	-13%	-24%
Cc1nn(-c2ccccc2)c2c1C(C(C)C)N(C1CCN(C(=O)c3ccc(Cl)cc3)CC1)C2=O (configuration not stated)	x	25µM*	u	x	x
O=C(CC1CCOC2(CCN(Cc3cccc(F)c3)CC2)C1)NCc1ccncc1 (configuration not stated)	i	-4%	1%	0%	-6%
C#CCNC(=O)c1cc(-c2ccc(OC)cc2)nc2c1cnn2C	x	u	50µM*	x	x
COC(=O)[C@@H]1Cc2c([nH]c3ccccc23)[C@H]2C[C@@H](NCc3cccnc3)C[C@@H](c3ccc(C(F)(F)F)cc3)N21	i	u	28µM*	-2%	2%
COCCN1C(=O)CCc2cc(NC(=O)c3c(F)cccc3F)ccc21	i	-15%	-16%	i	4%
COc1ncccc1-c1cnc2n[nH]c(-c3ccccc3C)c2n1	i	u	u	i	-10%[70.6 µM]
Cc1ccc(C(=O)N2CCCC(N3C(=O)c4c(c(C)nn4-c4ccccc4)C3C(C)C)C2)cc1 (configuration not stated)	x	45µM*	u	x	x
O=C(NC1CCN(Cc2cccc(-c3ccc(F)cc3F)c2)CC1)c1cccc(Cl)c1	x	22µM*!	16µM*	x	x
O=C(c1nnc(CN2CCN(c3ccccn3)CC2)n1Cc1ccccc1)N1CCC[C@@H]1c1ccc(Br)cc1	i	45µM*	u	4%	-2%
O=C(c1ccc2ncccc2c1)N1CCOC(c2ccc(Cl)c(Cl)c2)C1 (configuration not stated)	i	u	u	i	u
Cc1nn2c(c1-c1cccc3cn[nH]c13)N(C(=O)c1cccc(Cl)c1)CCC2	i	50µM*	u	i	-1%[70.6 µM]
CN(Cc1ccccc1)Cc1cn([C@H]2CO[C@H]3[C@@H]2OC[C@@H]3NCc2ccccc2)nn1	i	u	u	i	-2%[70.6 µM]
O=C(Cc1ccc(C(F)(F)F)cc1)NC1CCN(Cc2ccc(-c3ccsc3)cc2)C1 (configuration not stated)	x	35µM*	u	-4%	x
CCCn1cc2c3c(cccc31)CN(C(=O)COc1ccc(F)cc1)CC2	i	45µM*	u	-16%	-22%
CC(C)CC(=O)N1CCOCC12CCN(Cc1ccc(C(C)C)cc1)CC2	i	100µM*	71µM*	1%[88.5 µM]	2%[70.6 µM]
CCN(C1CCOCC1)C1CN(C(=O)c2cccnc2)C1	i	-1%	-5%	1%	1%
Cn1ccc2c(C(=O)NCC3CCC(=O)N3)nc(-c3ccccc3)cc21 (configuration not stated)	i	-24%[172 µM]	50µM*	4%[88.5 µM]	-2%[70.6 µM]
COc1cccc(Nc2cc3[nH]ccc3c(C(=O)NCc3c(C)cc(C)[nH]c3=O)n2)c1	u	71µM*	40µM*	4%[88.5 µM]	1%[70.6 µM]
CCCCCNC(=O)C1CCCN1Cc1cccc(-c2ccc(C)c(Cl)c2)c1 (configuration not stated)	x	45µM*	u	x	x
